Experimental data as given in PubChem BioAssay (NCI).
This is part of a sample that, as a whole, favours compounds with a hit. Of some 83,000 tested, about 20% had one in any assay.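 The endpoint reported here, percent growth, reads 100 for growth as untreated, 0 for no net growth and -100 for all cells dead.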 Active and inactive are the calls of the source. Rule for the calls: active = growth percent below 10; inactive = the rest.

Tests used:
Experiment in all cases: NCI-60 one-dose screen, 48 h (100 = growth as untreated, 0 = no growth, -100 = all killed)
Conditions in all cases: 10 µM unless noted
[1] = tested on: SK-MEL-2 melanoma
[2] = tested on: EKVX NSCLC
[3] = tested on: SN12C renal
[4] = tested on: UO-31 renal
[5] = tested on: TK-10 renal
[6] = tested on: ACHN renal
[7] = tested on: CAKI-1 renal
[8] = tested on: A498 renal
[9] = tested on: CCRF-CEM leukemia
[10] = tested on: MOLT-4 leukemia
[11] = tested on: RPMI-8226 leukemia
[12] = tested on: OVCAR-8 ovarian
[13] = tested on: OVCAR-5 ovarian
[14] = tested on: OVCAR-4 ovarian
[15] = tested on: SK-OV-3 ovarian
[16] = tested on: IGROV1 ovarian
[17] = tested on: OVCAR-3 ovarian
[18] = tested on: NCI/ADR-RES ovarian
[19] = tested on: HS 578T breast

Measured: growth

COc1nc2ccc(C)cc2cc1-c1nc2c(cnn2-c2ccccc2)c(=O)[nH]1
inactive: [1] 60.5% | [2] 85.1% | [3] 98.3% | [4] 69.4% | [5] 109% | [6] 94.3% | [7] 86.9% | [8] 72.7% | [9] 79.4% | [10] 75.2% | [11] 80.8% | [12] 94% | [13] 94.5% | [14] 94.9% | [15] 73.6% | [16] 77.4% | [17] 50.2% | [18] 74.3%

Nc1nc(Cl)cc(=O)n1Cc1ccccc1
inactive: [1] 105% | [2] 94.1% | [3] 90.9% | [4] 82.9% | [5] 92.7% | [6] 107% | [7] 85.3% | [8] 99.4% | [9] 98.7% | [10] 86.8% | [11] 100% | [12] 92.1% | [13] 91% | [14] 97.1% | [15] 103% | [16] 115% | [17] 103% | [18] 91.9%

COc1ccc(C2=Nn3c(nnc3-c3cc(Cl)cc(Cl)c3Cl)SC2)cc1
inactive: [1] 22.4% | [2] 41.3% | [3] 39.3% | [5] 57.5% | [6] 33.5% | [7] 47.6% | [12] 19.5% | [14] 30.8% | [15] 24.4% | [19] 11.7%
active: [4] 5.61% | [8] -11.3% | [9] 0.0891% | [10] 8.31% | [11] 1.17% | [13] 6.36% | [16] -11% | [17] -24.6% | [18] -20.8%

C[C@H]1[C@H]2[C@H]3CC[C@@H]4[C@@]5(C)CC[C@H](O)C(C)(C)[C@@H]5CC[C@@]4(C)[C@]3(C)CC[C@]23CO[C@]1(C)[C@@H](C(=O)/C=C\c1cccnc1)C3
inactive: [1] 87.3% | [2] 101% | [3] 62.7% | [4] 58.7% | [5] 31.9% | [6] 41.6% | [7] 55.6% | [8] 72.9% | [9] 30.8% | [10] 25.2% | [12] 35.1% | [13] 121% | [14] 49% | [15] 77.8% | [16] 80.6% | [17] 46.7% | [19] 82% | [18] 78.9%
active: [11] 9.55%

COc1ccc(-c2conc2-c2ccccc2)cc1
active: [5] 6.72% | [8] -14% | [17] -28.5% | [18] 6.05%
inactive: [1] 41.6% | [2] 52.7% | [3] 33.2% | [4] 45.2% | [6] 36.5% | [7] 33.5% | [9] 25.7% | [10] 34.4% | [11] 32.7% | [12] 18.1% | [13] 27.7% | [14] 47.8% | [15] 38.2% | [16] 26.2%

COc1cc(CNS(=O)(=O)c2ccc(C)cc2)ccc1OCc1cn(-c2ccccc2)nn1
inactive: [1] 102% | [2] 87.6% | [3] 93.3% | [4] 79.5% | [5] 104% | [6] 95.1% | [7] 88.5% | [8] 59% | [9] 88.9% | [10] 88.4% | [11] 67.9% | [12] 93.2% | [13] 97.9% | [14] 56.8% | [15] 97.6% | [16] 83.7% | [17] 85% | [19] 86.1% | [18] 81.3%

CNc1ccc(Nc2cccc(C)c2)c2c1C(=O)c1ccccc1C2=O
inactive: [1] 60% | [2] 164% | [3] 80.4% | [4] 58.3% | [5] 100% | [6] 78.1% | [7] 131% | [8] 89.2% | [9] 102% | [10] 85.1% | [11] 74.3% | [12] 99.6% | [13] 91.4% | [14] 81.6% | [15] 86.4% | [16] 11.2% | [17] 110% | [19] 101% | [18] 98.8%

COc1ccc(-c2cc(-c3cc(OC)c(OC)c(OC)c3)nc(N3CCOCC3)c2C#N)cc1
active: [7] -22.7%
inactive: [1] 76.1% | [2] 64.9% | [3] 81% | [4] 63.7% | [5] 100% | [6] 68.3% | [8] 76.7% | [9] 89.9% | [10] 56.7% | [11] 63.7% | [12] 78.9% | [13] 78.4% | [14] 85.8% | [15] 98.2% | [16] 77.6% | [17] 82.9% | [19] 67.5% | [18] 29.9%

C#C[C@]1(O)CC[C@H]2[C@@H]3CC=C4c5sc(Nc6cc(F)ccc6F)nc5CC[C@]4(C)[C@H]3CC[C@@]21C
active: [1] -6.68% | [3] -43.1% | [4] -98.3% | [6] -68.2% | [7] -31.5% | [8] -13.4% | [9] 4.58% | [10] 6.12% | [11] -28.3% | [13] 2.88% | [15] -1.09% | [16] -33.5% | [17] -22.7% | [18] 7.49%
inactive: [2] 23.9% | [5] 18.5% | [12] 18.4% | [14] 23%

CCCSc1nc2ccc(C)cc2cc1/C=[N+](\[O-])c1ccccc1
inactive: [1] 68.8% | [2] 80.6% | [3] 26.1% | [4] 44.7% | [5] 89.5% | [6] 49.2% | [7] 70.5% | [8] 74.6% | [9] 11.2% | [10] 27.2% | [11] 17.1% | [12] 12.4% | [13] 74.3% | [14] 55% | [15] 75.1% | [16] 44.4%
active: [17] -12% | [18] 7.89%

CCC12CCC[N+]3([O-])CCC4(C(=Nc5ccccc54)C(O)(C(=O)OC)C1)C23 (stereo not given)
inactive: [1] 121% | [2] 101% | [3] 99.9% | [4] 87.6% | [5] 113% | [6] 102% | [7] 103% | [8] 108% | [9] 99.9% | [10] 98.2% | [11] 99.9% | [12] 102% | [13] 93.6% | [14] 106% | [15] 103% | [16] 138% | [17] 106% | [19] 92.7% | [18] 103%

O=c1[nH][n+](-c2ccc(Br)cc2)no1
inactive: [1] 55.8% | [2] 60.8% | [3] 66.7% | [4] 22.7% | [5] 63.8% | [6] 37.8% | [7] 18.5% | [8] 93.8% | [9] 55.1% | [10] 41.5% | [11] 56.6% | [12] 55.7% | [13] 74.7% | [14] 57.9% | [15] 82.3% | [16] 62.1% | [17] 58.8% | [19] 97.7% | [18] 73.9%

C=C(C)[C@@H]1CC[C@]2(N=C=O)CC[C@]3(C)[C@H](CC[C@@H]4[C@@]5(C)Cc6c([nH]c7ccccc67)C(C)(C)[C@@H]5CC[C@]43C)[C@@H]12
inactive: [1] 108% | [2] 89% | [3] 72.4% | [4] 64.8% | [5] 21.1% | [6] 99% | [7] 69.9% | [8] 137% | [9] 67.6% | [10] 61.4% | [11] 18.8% | [12] 70.7% | [13] 92.9% | [14] 72.7% | [15] 89.4% | [17] 89.2% | [19] 92% | [18] 83.5%

COc1nc2ccccc2cc1-c1nc2c(cnn2-c2ccccc2)c(=O)[nH]1
inactive: [1] 12.9% | [2] 58.5% | [3] 65.8% | [4] 40.2% | [5] 72% | [6] 57.6% | [7] 42.1% | [8] 18.9% | [9] 21.1% | [10] 40.4% | [11] 44.2% | [12] 63.3% | [13] 79.5% | [14] 76.2% | [15] 53.8% | [16] 48.1% | [18] 40.7%
active: [17] 7.05%

COc1cc(C(=O)/C=C/c2sc(Cl)nc2Cl)cc(OC)c1OC
inactive: [1] 82.7% | [2] 55.6% | [4] 67.2% | [5] 94.3% | [7] 37.1% | [8] 89.9% | [9] 10.9% | [10] 23.2% | [12] 33.6% | [13] 77.1% | [14] 57.2% | [15] 97.7% | [16] 25.5% | [18] 76.3%
active: [3] 7.55% | [6] -94.7% | [11] -38% | [17] -95.5%

COc1cc(C(=O)c2cc(C)c3[nH]c4ccc(O)cc4c3c2C)cc(OC)c1OC
active: [8] -12.7% | [11] 8.34% | [17] -45% | [18] 8.01%
inactive: [1] 62.3% | [2] 35.9% | [3] 25% | [4] 22.2% | [5] 93.3% | [6] 24.3% | [7] 24.5% | [9] 15.5% | [10] 15.1% | [12] 27.3% | [13] 38.9% | [14] 48.3% | [15] 46.5% | [16] 12.1%
